Bioassay records (PubChem)
Most compounds without a hit are left out; they make up all but 2.5% or so of the library.
Cruzain noTriton: cruzain (T. cruzi) inhibition without detergent | P25779 | purified cruzain, Z-FR-AMC fluorescence, no detergent | Potency, µM, without a hit: max response, negative = inhibition, hits mostly inhibitors | hit rate 2.3% among 200,000 | AID 1476;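 further: plate controls were enzyme without inhibitor for no effect and buffer without enzyme for full effect; nearly all actives have a fitted effect of over 40% in size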
Target sequence (P25779 123-467 limits assumed): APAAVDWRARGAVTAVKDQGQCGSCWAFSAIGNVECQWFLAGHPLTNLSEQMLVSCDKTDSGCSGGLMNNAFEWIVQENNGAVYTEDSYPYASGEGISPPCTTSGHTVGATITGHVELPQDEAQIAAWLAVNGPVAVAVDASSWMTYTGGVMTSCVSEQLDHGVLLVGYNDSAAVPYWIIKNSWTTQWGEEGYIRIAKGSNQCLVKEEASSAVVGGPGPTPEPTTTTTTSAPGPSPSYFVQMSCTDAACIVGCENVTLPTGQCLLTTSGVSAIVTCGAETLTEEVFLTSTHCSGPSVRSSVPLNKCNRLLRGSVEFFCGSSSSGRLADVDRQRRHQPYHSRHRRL
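Detergent-free condition (0.00005% Triton X-100) in acetate buffer pH 5.5 with DTT. 1.5 nM enzyme and compound were pre-mixed 15 min, then 2 uM Z-FR-AMC substrate added; reaction progress from fluorescence change between first and third reads (60 s).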
Cruzain Triton: inhibitors of Trypanosoma cruzi cruzain with detergent | purified cruzain, Z-FR-AMC fluorescence, 0.01% Triton | Potency, µM, for inactives: max response, negative = inhibition, hits mostly inhibitors | hit rate 0.43% among 200,000 | P25779;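 further: plate controls were neutral wells for no effect and buffer without enzyme for full effect; nearly all actives have a fitted effect of over 40% in size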
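Z-FR-AMC hydrolysis (2 uM substrate) by cruzain (1.5 nM) monitored kinetically at ex 360/em 450 nm after 15 min room-temperature compound exposure; 0.01% Triton X-100, pH 5.5, 5 mM DTT.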
Starred values were filed as active, the others as inactive; ? = inconclusive. The call rests on the fitted dose curve; in most records, active means well fitted curve in the direction sought with a large enough effect; inconclusive means small, poorly fitted or top-dose-only effect, or another doubt; inactive means no such curve, though single readings can be large; an effect the other way counts as inactive or inconclusive. Potency means the concentration at half of the fitted maximal effect.

SMILES	Cruzain noTriton	Cruzain Triton
COc1ccc(OC)c2sc(N3CCN(C(=O)C(C)(C)C)CC3)nc12	23.6%	-1.3%
COC(=O)c1cc2occc2n1Cc1ccc(F)cc1Cl	-8.9%	-8.5%
Cc1cccc(-c2nc3c(cnn3-c3ccccc3)c(=O)n2-c2ccc(Cl)cc2)c1	?	-9.5%
Cc1ccc(NC(=O)C2CCN(c3nc4ccccc4nc3C(F)(F)F)CC2)cc1C	-0.4%	2.8%
COc1ccc(C(=O)NNc2ncnc3c2cnn3-c2ccc(C)c(Cl)c2)cc1	-1.8%	0.9%
O=C(O)CSc1nnc(-c2cccs2)n1-c1ccc(Cl)cc1	-8.1%	-2.1%
COc1ccccc1/C=N/NC(=O)c1ccccc1NS(=O)(=O)c1ccc(C)cc1	-0.6%	-8.4%
COc1ccc(C2CC(=O)N3CN(c4ccccc4F)CSC3=C2C#N)cc1OC (centres undefined)	2.3%	1.1%
CN(C)c1cccc(C(=O)N2CCC(c3ccncc3)CC2)c1	-6.6%	3.0%
O=C(CN1C(=O)C2CCCCN2c2ccc(C(=O)N3CCCC3)cc21)NCc1ccccc1F (centres undefined)	-3.5%	-1.6%
O=C(/C=C/c1ccco1)NC(=S)Nc1cccc(-c2nc3ccccc3o2)c1	10µM*	-8.2%
O=C(Nc1ccccc1)Nc1nnc(CSCc2ccccc2Cl)s1	?	-2.8%
CC(C)(C)C1CCc2c(sc(NC(=O)c3ccco3)c2C(N)=O)C1 (centres undefined)	-24.6%	-21.9%
CCCOc1ccc(Cc2nn3c(=O)/c(=C/c4ccco4)sc3nc2=O)cc1	10µM*	-6.1%
CCOc1c(Cl)cc(/C=N/NC(N)=S)cc1OC	0.501µM*	2.51µM*
CCOc1ccc(C(=O)OCc2cc(=O)n3nc(C(C)C)sc3n2)cc1	4.5%	-1.5%
Fc1ccc(NC(=S)N/N=C/c2cccc(Br)c2)c(F)c1	25.1µM*	-5.1%
CC1CCC(C(=O)O)([C@H](Br)C(=O)O)CC1 (some centres undefined)	0.9%	3.2%
Cc1c(C)c2cc(Cl)c(O)c(CN(C)C)c2oc1=O	?	31.6µM*
Cn1c(-c2ccc(-c3ccccc3)cc2)c[nH]c1=S	10µM*	-8.8%
CC(C)(C)c1ccc(-c2cc(C(=O)NNC(=O)Nc3ccccc3)c3ccccc3n2)cc1	?	-3.1%
CS(=O)(=O)N(CC(=O)N/N=C/c1cc([N+](=O)[O-])ccc1Cl)c1ccccc1	-17.4%	-6.9%
CCOc1ccc(Br)cc1S(=O)(=O)Nc1ccc(C(=O)Nc2ccc(C)cc2)cc1	31.6µM*	-3.9%
COC(=O)c1c(NC(=O)C2CC2)sc2c1CCCC2	-7.2%	-5.7%
Cc1ccc(-n2nnnc2SCC(=O)c2cc(C)n(CC3CCCO3)c2C)cc1 (centres undefined)	12.1%	-0.6%
SMILES	Cruzain noTriton	Cruzain Triton
COc1ccc(N=C2NC(=O)S/C2=C\c2ccc(N(C)C)cc2)cc1	?	-2.9%
CCOc1ccc(NC(=O)Cn2c(=O)c(CNc3ccccc3)cc3cc4c(cc32)OCCO4)cc1	-22.9%	-3.6%
Cc1cccc(OCC(=O)Nc2c(C(=O)N3CCN(c4ccccc4)CC3)oc3ccccc23)c1	?	-6.3%
Cc1cc2nc(-c3ccc(SCC(=O)Nc4ccc(S(=O)(=O)N5CCCC5)cc4)nc3)[nH]c2cc1C	?	-11.9%
Cc1ccc(S(=O)(=O)n2ccc(-c3ccc(OCc4c(F)cccc4Cl)cc3)n2)cc1	31.6µM*	1.9%
COc1ccccc1CNC(=O)CCCCn1c(=O)c2ccccc2n(Cc2ccccc2C)c1=O	-3.7%	-1.7%
COC(=O)c1ccc(NC(=O)CSc2nnc(COc3c(C)cccc3C)o2)cc1	25.1µM*	4.9%
O=C(O)C(Cc1ccccc1)N1C(=O)/C(=C/c2cccc3ccccc23)SC1=S (centres undefined)	?	31.6µM*
Cc1ccc(-n2nc3c(N4CCC(C(=O)NC(C)C)CC4)nnc(C)c3c2C)cc1	0.7%	-2.6%
COc1ccc(C(=O)c2sc3nc(C)cc(-c4cccs4)c3c2N)cc1	?	-5.3%
CC1=NN(C(N)=S)C(=O)C1N=Nc1ccccc1C (centres undefined)	25.1µM*	?
CC(=O)c1cccc(NC(=O)c2cc(-c3ccc(C)cc3)on2)c1	25.1µM*	1.1%
N#C/C(=C/c1ccc(-c2ccccc2)o1)c1nc(-c2cccs2)cs1	7.94µM*	-10.1%
Cc1cccc(OCCOCCn2c(-c3ccc(Cl)cc3)nc3ccccc3c2=O)c1C	5.6%	-4.5%
COc1cc(/C=C(\C#N)c2nc3ccccc3[nH]2)cc(Br)c1OCc1ccccc1	?	-2.1%
O=C(O)c1ccc(/C=N/NC(=O)c2cc(-c3cccs3)nc3ccccc23)cc1	12.7%	-10.2%
Cc1ccc2nc(NC(=O)CSc3nccn3Cc3ccc(F)cc3)sc2c1	-14.6%	-5.8%
CCOC(=O)c1c(NC(=O)C2c3ccccc3Oc3ccccc32)sc(C)c1C	?	-4.1%
COC(=O)c1ccc(C23CC4(C2)[C@H](CN(Cc2ccc(-c5ccccc5)cc2)[C@@H]4c2ccccc2)C3c2ccc(Cl)nc2)cc1 (some centres undefined)	15.8µM*	3.2%
CCCn1c(=O)c(C(=O)NNS(=O)(=O)c2ccc(C)cc2)c(O)c2ccccc21	12.6µM*	-4.2%
COc1ccc(C(=O)c2cnc3ccc(C)cc3c2S(=O)(=O)c2ccccc2)cc1	?	-4.0%
CC(=O)Nc1ccc(S(=O)(=O)Nc2ccc(-c3cn4c(C)csc4n3)cc2)cc1	?	-4.0%
